Assay outcomes as filed in PubChem.
Only some compounds are listed: those with a hit (about 11% of all), similar ones and a draw of the others.
HP1b binding inh: inhibitors of HP1-beta chromodomain binding to methylated histone tails. AlphaScreen HP1-beta / biotin-H3K9me3 peptide binding. hit rate 0.56% among 390,000. P83916. Potency, µM (series often up to 114 µM), usual class: inhibitors. AID 540317; further: nearly all actives have a fitted effect of over 70% in size
Target sequence (P83916 whole entry, looked up): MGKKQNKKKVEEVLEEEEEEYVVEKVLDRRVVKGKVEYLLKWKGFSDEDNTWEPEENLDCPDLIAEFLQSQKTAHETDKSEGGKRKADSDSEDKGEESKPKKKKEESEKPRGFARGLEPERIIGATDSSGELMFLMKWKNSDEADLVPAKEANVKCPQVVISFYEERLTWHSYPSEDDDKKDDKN
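AlphaScreen: HP1-beta (50 nM) preformed 30 min with biotin-H3(1-18)K9me3 peptide (50 nM) in PBS pH 7.4, 0.01% Tween-20. Compound added for 30 min at RT, then streptavidin donor/nickel chelate acceptor beads (10 ug/mL) for 30 min.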
BAZ2B block: BAZ2B (human) inhibition; Q9UIF8; AlphaScreen BAZ2B-H3K14Ac peptide displacement; Potency, µM (highest dose often 114 µM), hits mostly inhibitors; hit rate 4.4% among 360,000; AID 504333; further: nearly all actives have a fitted effect of over 60% in size
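BAZ2B (50 nM) with biotin-H3(5-23)K14Ac peptide (50 nM) in PBS pH 7.4, 0.01% Tween-20, preformed 30 min, then compound 30 min at room temperature; top concentration 110uM. AlphaScreen streptavidin donor/nickel chelate acceptor beads (10 ug/mL final), 20 min dark, signal read.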
JMJD2A Tudor inh: JMJD2A Tudor domain (human) inhibition | AlphaScreen JMJD2A-Tudor / H3K4me3 peptide binding | O75164 | hit rate 4.4% among 390,000 | Potency, µM (doses to about 114 µM), actives largely listed as inhibitors | AID 504339; further: nearly all actives have a fitted effect of over 50% in size
L3MBTL1 inh: L3MBTL1 (human) inhibition; Potency, µM (top dose mostly 57.1 µM), hits mostly inhibitors; AlphaScreen L3MBTL1–H3K9me1 peptide binding; AID 485360; hit rate 0.66% among 230,000; further: nearly all actives have a fitted effect of over 60% in size
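AlphaScreen assay: L3MBTL1 (50 nM final) was preincubated 30 min at room temperature with biotinylated H3(1-15)K9me1 peptide (75 nM final), then 30 min with library compounds; streptavidin donor and nickel chelate acceptor beads (10 ug/mL final) added, 30 min dark.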
G9a inh: G9a (human) methyltransferase inhibition. Potency, µM (doses to about 102 µM), hits mostly inhibitors. G9a H3K9 monomethylation, AlphaScreen, 2 h. Q96KQ7. hit rate 8.8% among 350,000; further: nearly all actives have a fitted effect of over 75% in size
Target sequence (Q96KQ7 913-1193 limits assumed): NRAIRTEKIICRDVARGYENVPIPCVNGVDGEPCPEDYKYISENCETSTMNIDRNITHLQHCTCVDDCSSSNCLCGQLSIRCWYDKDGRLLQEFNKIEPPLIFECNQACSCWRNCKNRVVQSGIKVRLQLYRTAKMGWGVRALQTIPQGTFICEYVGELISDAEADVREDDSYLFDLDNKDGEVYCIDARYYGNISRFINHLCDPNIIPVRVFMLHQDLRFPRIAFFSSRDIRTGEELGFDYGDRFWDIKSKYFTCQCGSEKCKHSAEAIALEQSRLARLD
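Using a bead-based AlphaScreen, monomethylated H3K9 product from 2 h room-temperature reactions (G9a 20 nM, peptide 500 nM, SAM 20 uM) was detected with 0.5 ug/mL rabbit anti-H3K9me1 antibody.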
Numbers stand for hits; 0 = inactive; ? = inconclusive; - = not tested or not shown; ! = not confirmed by another sample; [ ] = remark or other dose. The call rests on the fitted dose curve; in most records, active means well fitted inhibition curve with a large enough effect; inconclusive means small, poorly fitted or top-dose-only effect; inactive means no such curve, though single readings can be large or run the other way.

SMILES | HP1b binding inh | BAZ2B block | JMJD2A Tudor inh | L3MBTL1 inh | G9a inh
C=CCNc1nc(N)c(C(=O)c2ccc3c(c2)OCO3)s1 | 0 | ? | 0 | 0 | 50µM
CC(=O)c1sc(Nc2ccccn2)nc1C | 0 | 50µM | 0 | 0 | 0
S=C(NCc1ccncc1)Nc1ccc(Br)cc1Cl | 0 | 0 | 0 | - | ?
COc1ccc(-c2nc3cnc(N4CCNCC4)nc3n(-c3ccccc3)c2=O)cc1 | - | - | - | - | 0[12.7 µM]
O=S(=O)([O-])CCC[n+]1ccc(Oc2ccccc2)cc1 | 0 | 0 | 0 | 0 | 28µM
C1=C(c2ccccc2)N2CCN=C2S1 | 0 | 0 | 0 | - | 0
COc1ccc(CCNc2nc(-c3ccc(F)cc3)c(CC(=O)O)s2)cc1OC | ? | 0 | 0 | - | 7.1µM
COc1cccc(-c2nnc3sc(-c4ccccn4)nn23)c1 | ? | - | 0[11.4 µM] | 0 | 0
Cc1cc(C(=O)COC(=O)c2ccc(CO)cc2)c(C)n1CC1COc2ccccc2O1 (stereo not given) | 0 | ? | 0 | 0 | 4µM
COc1cc(NC(=O)COCc2cc(-c3ccc(F)cc3)on2)cc(OC)c1OC | 0 | 0 | 0 | - | ?
CCc1c2c(nc3ccc(OC)cc13)-c1nc3ccccc3c(=O)n1C2 | 0 | - | 0 | - | -
C(#Cc1ccccc1)CN1CCN(c2ccccn2)CC1 | 0 | 50µM | ? | 0 | ?
Cc1c(C=O)c2ccccn2c1C(=O)c1ccc(Cl)c([N+](=O)[O-])c1 | 0 | - | 0 | 0 | 0
CCOC(=O)N1CCN(CCC(=O)c2ccc(Br)cc2)CC1 | 0 | 0 | ? | - | 4µM
CN1CC(=O)N(CC(=O)Nc2cccc(C#N)c2)c2ccccc2C1=O | 0 | 0 | 0 | - | 0
S=c1[nH]cnc2scc(-c3ccc(Cl)cc3)c12 | ? | 0 | 0 | 0 | 45µM
Cc1ccc(S(=O)(=O)CCC(=O)OC(C)C(=O)Nc2ccc(N3CCOCC3)cc2)cc1 (stereo not given) | 0 | 0 | 0 | 0 | 0[12.7 µM]
CCOC(=O)N1CCN(C(=O)C2CCN(C(=O)Nc3ccccc3)CC2)CC1 | 0 | - | 0 | 0 | -
Cc1nnc(N2C(=O)C(O)=C(C(=O)c3ccco3)C2c2ccc(C(C)C)cc2)s1 (stereo not given) | 0 | 0 | ? | 0 | 45µM
CCOC(=O)c1c(C)oc2c1c1c(c3ccccc32)OCN(Cc2cccnc2)C1 | 0 | ? | ? | 0[11.4 µM] | ?
Cc1ccc(C)n1-c1cccc(C(=O)Nc2ccccc2)c1 | 0 | 0 | 0 | - | -
O=C(Nc1ccc(Cl)cc1C(=O)NCCN1CCOCC1)c1ccco1 | 0 | 0 | 0 | 0 | 0
CN1C(=O)/C(=C/c2ccc(-c3ccccc3[N+](=O)[O-])o2)SC1=Nc1ccc(Cl)c(C(=O)O)c1 | 0 | 45µM | ? | 0 | 3.2µM
COc1ccccc1CNC(=O)c1ccc2c(c1)N(Cc1cc(C)ccc1C)C(=O)c1ccccc1S2 | 0 | 0 | 0 | - | 0
CCn1ncc(/C=C2/SC(=S)NC2=O)c1C | 0 | 0 | 0 | 0 | 50µM
SMILES | HP1b binding inh | BAZ2B block | JMJD2A Tudor inh | L3MBTL1 inh | G9a inh
Cc1ccc(N(CC(=O)NCc2ccc(Cl)cc2)S(C)(=O)=O)cc1 | 0 | 0 | 0 | 0 | 0
COc1ccc(C)cc1NC(=O)C1COc2ccccc2C1 (stereo not given) | 0 | 0 | 8.9µM | - | 0
Cc1cccc(OCCN2CCOCC2)c1C | 0 | 0 | 0 | - | ?
CC(=O)Nc1cccc(N=NN2CCOCC2)c1 | 0 | 0 | 0 | 0 | -
O=C1[C@@H]2C(c3cccnc3)=NO[C@@H]2C(=O)N1c1ccc(Br)cc1 | 0 | 0 | ? | 0 | 8.9µM
COc1ccc(-c2cc(=O)oc3cc(OC(C)C(=O)NCc4ccccn4)ccc23)cc1 (stereo not given) | 0 | 0 | 0 | - | -
Cc1cc(NC(=O)CSc2nc(-c3cccc(F)c3)nc3c2c(=O)n(C)c(=O)n3C)no1 | 0 | 0 | 0 | - | 0
COc1ccc(NC(=O)C(NC(C)=O)C(=O)NCc2ccccc2)cc1 (stereo not given) | 0 | 0 | 0 | 0 | 0
COc1cc(-c2cc(OC)c3c(C)oc(C)c3c(=O)c2)ccc1OC(=O)c1ccccc1Cl | 0 | ? | ? | - | ?
Cc1ccccc1CNc1nnnn1C | 0 | 0 | 0 | 0 | 0
NC(N)=NC(=O)Cc1c(Cl)cccc1Cl | 0 | 0 | 0 | 0 | 13µM!
